Inconclusive results are not listed. Unmarked numbers belong to inactive results. Calls of active or inactive are those of the source. Calls follow the shape of the dose curve; as a rule, active = well fitted cell-killing curve with a large enough effect; inconclusive = small, poorly fitted or top-dose-only effect, or effect the other way; inactive = no such curve, though single readings can be large or run the other way.
Legend:
[1] = Quantitative High-Throughput drug screen in 47 multiple myeloma cell lines against the NCATS MIPE library collection: OCIMY1_PLB cell viability assay (AID 1918979); also: nearly all actives have a fitted effect of over 35% in size; as to viability: series mostly up to about 46 µM
How it was run: (§1)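 qHTS format: cells plated (500/well), pin-dosed with MIPE 4.0 compounds, kept 48 h at 37 °C. Readout was CellTiter-Glo luminescence, median RLU.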

[2] = Quantitative High-Throughput drug screen in 47 multiple myeloma cell lines against the NCATS MIPE library collection: MM1S_ATCC cell viability assay (AID 1918980); also: nearly all actives have a fitted effect of over 45% in size
How it was run: as §1

[3] = Quantitative High-Throughput drug screen in 47 multiple myeloma cell lines against the NCATS MIPE library collection: MM1R_ATCC cell viability assay (AID 1918981); also: nearly all actives have a fitted effect of over 35% in size
How it was run: as §1

[4] = Quantitative High-Throughput drug screen in 47 multiple myeloma cell lines against the NCATS MIPE library collection: LP1_DSMZ cell viability assay (AID 1918982); also: nearly all actives have a fitted effect of over 35% in size
How it was run: as §1

[5] = Quantitative High-Throughput drug screen in 47 multiple myeloma cell lines against the NCATS MIPE library collection: KMS28PE_JCRB cell viability assay (AID 1918983); also: nearly all actives have a fitted effect of over 35% in size
How it was run: as §1

[6] = Quantitative High-Throughput drug screen in 47 multiple myeloma cell lines against the NCATS MIPE library collection: KMS34_JCRB cell viability assay (AID 1918985); also: nearly all actives have a fitted effect of over 40% in size
How it was run: as §1

[7] = Quantitative High-Throughput drug screen in 47 multiple myeloma cell lines against the NCATS MIPE library collection: U266_ATCC cell viability assay (AID 1919864); also: nearly all actives have a fitted effect of over 35% in size
How it was run: as §1

[8] = Quantitative High-Throughput drug screen in 47 multiple myeloma cell lines against the NCATS MIPE library collection: XG6_PLB cell viability assay (AID 1919865); also: nearly all actives have a fitted effect of over 40% in size
How it was run: as §1

[9] = Quantitative High-Throughput drug screen in 47 multiple myeloma cell lines against the NCATS MIPE library collection: XG1_PLB cell viability assay (AID 1919866); also: nearly all actives have a fitted effect of over 35% in size
How it was run: as §1

[10] = Quantitative High-Throughput drug screen in 47 multiple myeloma cell lines against the NCATS MIPE library collection: PE2_PLB cell viability assay (AID 1919869); also: nearly all actives have a fitted effect of over 35% in size
How it was run: as §1

[11] = Quantitative High-Throughput drug screen in 47 multiple myeloma cell lines against the NCATS MIPE library collection: RPMI8226_ATCC cell viability assay (AID 1919871); also: nearly all actives have a fitted effect of over 30% in size
How it was run: as §1

[12] = Quantitative High-Throughput drug screen in 47 multiple myeloma cell lines against the NCATS MIPE library collection: OPM2_DSMZ cell viability assay (AID 1919872); also: nearly all actives have a fitted effect of over 30% in size
How it was run: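 CellTiter-Glo luminescence (ATP) after 48 h compound exposure, 37C/5% CO2; 500 cells/well; MIPE 4.0 approved/investigational drugs pinned in; DMSO = 100%, media only = 0% viability.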

[13] = Quantitative High-Throughput drug screen in 47 multiple myeloma cell lines against the NCATS MIPE library collection: OPM1_PLB cell viability assay (AID 1918989); also: nearly all actives have a fitted effect of over 40% in size
How it was run: as §1

[14] = Quantitative High-Throughput drug screen in 47 multiple myeloma cell lines against the NCATS MIPE library collection: SKMM1_PLB cell viability assay (AID 1919863); details: SKMM1 myeloma viability, CellTiter-Glo ATP, 48 h; viability: active compounds read low; also: nearly all actives have a fitted effect of over 35% in size; as to viability: series mostly up to about 46 µM
How it was run: as §1

[15] = Quantitative High-Throughput drug screen in 47 multiple myeloma cell lines against the NCATS MIPE library collection: VP6_DJ cell viability assay (AID 1919867); also: nearly all actives have a fitted effect of over 40% in size
How it was run: as §1

[16] = Quantitative High-Throughput drug screen in 47 multiple myeloma cell lines against the NCATS MIPE library collection: PCM6_Riken cell viability assay (AID 1919870); also: nearly all actives have a fitted effect of over 30% in size
How it was run: as §1

[17] = Quantitative High-Throughput drug screen in 47 multiple myeloma cell lines against the NCATS MIPE library collection: OCIMY7_PLB cell viability assay (AID 1918987); also: nearly all actives have a fitted effect of over 65% in size
How it was run: as §1

[18] = Quantitative High-Throughput drug screen in 47 multiple myeloma cell lines against the NCATS MIPE library collection: UTMC2_PLB cell viability assay (AID 1919868); also: nearly all actives have a fitted effect of over 55% in size
How it was run: as §1

[19] = Quantitative High-Throughput drug screen in 47 multiple myeloma cell lines against the NCATS MIPE library collection: L363_DSMZ cell viability assay (AID 1918984); also: nearly all actives have a fitted effect of over 40% in size
How it was run: as §1
Potency is read from the fitted curve at half-maximal effect.

Compound	Potency [1]	Potency [2]	Potency [3]	Potency [4]	Potency [5]	Potency [6]	Potency [7]	Potency [8]	Potency [9]	Potency [10]	Potency [11]	Potency [12]	Potency [13]	Potency [14]	Potency [15]	Potency [16]	Potency [17]	Potency [18]	Potency [19]	viability [14] [%]
NC(=O)OCC(COC(N)=O)c1ccccc1	inactive	5.9 µM (active)	inactive	inactive	inactive	inactive	10.5 µM (active)	inactive	inactive	inactive	inactive	inactive								
CNCCCC12CCC(c3ccccc31)c1ccccc12	20.9 µM (active)	16.6 µM (active)	29.6 µM (active)	20.9 µM (active)	23.5 µM (active)		16.6 µM (active)	18.7 µM (active)	26.4 µM (active)	23.5 µM (active)	20.9 µM (active)	23.5 µM (active)	23.5 µM (active)	18.7 µM (active)	20.9 µM (active)	23.5 µM (active)				
CC#C[C@]1(O)CC[C@H]2[C@@H]3CCC4=CC(=O)CCC4=C3[C@@H](c3ccc(N(C)C)cc3)C[C@@]21C	3.72 µM (active)	0.187 µM (active)	0.743 µM (active)	2.64 µM (active)	1.32 µM (active)	1.32 µM (active)	0.662 µM (active)	0.264 µM (active)	0.743 µM (active)	0.833 µM (active)	3.72 µM (active)	1.18 µM (active)	1.48 µM (active)	4.18 µM (active)	0.833 µM (active)	0.743 µM (active)	1.18 µM (active)	0.418 µM (active)		
CS(=O)(=O)Nc1ccc([N+](=O)[O-])cc1Oc1ccccc1	inactive	16.6 µM (active)	20.9 µM (active)		0.187 µM (active)			inactive	inactive		16.6 µM (active)				inactive	inactive				
O=C(Nc1ccc([N+](=O)[O-])cc1Cl)c1cc(Cl)ccc1O	2.96 µM (active)	1.18 µM (active)	1.66 µM (active)	0.743 µM (active)	2.09 µM (active)	1.66 µM (active)		1.32 µM (active)	0.935 µM (active)	0.526 µM (active)	1.05 µM (active)	1.32 µM (active)	0.833 µM (active)	1.48 µM (active)	0.743 µM (active)	1.32 µM (active)		1.05 µM (active)	1.05 µM (active)	
CC1(CN2CCC(n3c(=O)[nH]c4ccccc43)CC2)OCc2ccccc2-n2cccc21 (centres undefined)	inactive	7.43 µM (active)	2.64 µM (active)		14.8 µM (active)		5.9 µM (active)	4.18 µM (active)	4.18 µM (active)	13.2 µM (active)		inactive	8.33 µM (active)						inactive	
CC[C@@]1(O)C(=O)OCc2c1cc1n(c2=O)Cc2cc3c(CN(C)C)c(O)ccc3nc2-1	13.2 µM (active)	0.166 µM (active)	0.166 µM (active)	13.2 µM (active)	0.935 µM (active)	3.32 µM (active)	13.2 µM (active)	0.0132 µM (active)	0.0743 µM (active)	0.662 µM (active)	14.8 µM (active)	16.6 µM (active)	9.35 µM (active)	3.32 µM (active)	1.48 µM (active)	1.66 µM (active)	0.148 µM (active)	0.0526 µM (active)		
CC(CCc1ccc(O)cc1)NCCc1ccc(O)c(O)c1 (centres undefined)	18.7 µM (active)	10.5 µM (active)	18.7 µM (active)	20.9 µM (active)		9.35 µM (active)	23.5 µM (active)		23.5 µM (active)	20.9 µM (active)	18.7 µM (active)	18.7 µM (active)	26.4 µM (active)	18.7 µM (active)	16.6 µM (active)	20.9 µM (active)	16.6 µM (active)			
CN1CCN(CCCN2c3ccccc3Sc3ccc(Cl)cc32)CC1	inactive	9.35 µM (active)	26.4 µM (active)				18.7 µM (active)	14.8 µM (active)	14.8 µM (active)	23.5 µM (active)		inactive	16.6 µM (active)		10.5 µM (active)	8.33 µM (active)	26.4 µM (active)	23.5 µM (active)		
NCCCCCC(=O)O	inactive	16.6 µM (active)	inactive	inactive	inactive			inactive	inactive	inactive	inactive	inactive	inactive			inactive		inactive		
CC1(C)O[C@H]2CC(=O)OC[C@]23[C@H]2CC[C@@]4(C)[C@H](c5ccoc5)OC(=O)[C@H]5O[C@]54[C@]2(C)C(=O)C[C@@H]13	inactive	inactive	inactive	inactive	inactive	inactive		inactive	inactive	inactive	inactive	inactive								
CCC1(c2ccccc2)C(=O)NCNC1=O	inactive	1.05 µM (active)	inactive	inactive		inactive	2.96 µM (active)	2.09 µM (active)	2.96 µM (active)	2.96 µM (active)		inactive	8.33 µM (active)		4.69 µM (active)	3.72 µM (active)	3.32 µM (active)			
CC(C)NCC(O)COc1ccc(CCOCC2CC2)cc1 (centres undefined)	inactive	16.6 µM (active)	inactive	inactive	inactive	5.9 µM (active)			inactive	inactive	inactive	inactive	inactive			inactive		inactive		
COc1ccc2c(c1)c(CC(=O)O)c(C)n2C(=O)c1ccc(Cl)cc1	inactive	18.7 µM (active)	inactive	inactive		inactive	18.7 µM (active)	18.7 µM (active)	5.26 µM (active)	inactive	inactive	inactive	inactive		20.9 µM (active)		13.2 µM (active)			128

From PubChem BioAssay (NCATS)
